Measurements as given in article PMC5540273 (PLoS ONE, 2017).

tested on: MKK7; details: concentration: 1 μM,replicates: in singlicate; n = 1
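Further: KINOMEscan kinase panel screen.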

In order of rising “%Inh” value:
1. CNC(=O)c1ccccc1Sc1ccc2c(/C=C/c3ccccn3)n[nH]c2c1  0%
2. C[C@@H](Oc1cc(-c2cnn(C3CCNCC3)c2)cnc1N)c1c(Cl)ccc(F)c1Cl  0%
3. C[C@@H]1CCN(C(=O)CC#N)C[C@@H]1N(C)c1ncnc2[nH]ccc12  0%
4. Cl.Cl.NC[C@H](CC1CCCCC1)NC(=O)c1cc(Br)c(-c2ccnc3[nH]ccc23)s1 [GSK1581427]  0%
5. Cc1cc(C(=O)Nc2ccc(Oc3ccc4nc(NC(=O)C5CC5)cn4n3)cc2)nn1-c1ccccc1  0%
6. CCN(CC)CCCCNc1ncc2cc(-c3c(Cl)cccc3Cl)c(NC(=O)NC(C)(C)C)nc2n1  0%
7. CN(C)CC(O)COc1ccc(Nc2nccc(-c3cnn4nc(N5CCOCC5)ccc34)n2)cc1 (stereo not drawn) [GW767488]  0%
8. Cc1ccc(-n2nc(C(C)(C)C)cc2NC(=O)Nc2ccc(OCCN3CCOCC3)c3ccccc23)cc1 [GW839464]  0%
9. C[C@H]1Oc2cc(cnc2N)-c2c(nn(C)c2C#N)CN(C)C(=O)c2ccc(F)cc21  0%
10. Cl.Cl.NC[C@H](Cc1ccc(C(F)(F)F)cc1)NC(=O)c1cc(Br)c(-c2ccnc3[nH]ccc23)s1 [GSK1487252]  0%
11. CCn1c(-c2nonc2N)nc2c(C#CC(C)(C)O)nc(OCCN)cc21.Cl.Cl [GSK902056]  0%
12. Cl.Cl.Nc1nc(-c2ccc3c(N)n[nH]c3c2)cc(N2CCCC(NC(=O)c3ccccc3)C2)n1 (stereo not drawn) [GSK2286775]  0%
13. Nc1nc(Nc2ccccc2)cc(-c2ccc3c(N)n[nH]c3c2)n1 [GSK2225749]  0%
14. CC(C)Nc1cc(-c2ccc3c(N)n[nH]c3c2)nc(N)n1 [GSK2221681]  0%
15. Cc1ccc2c(-c3ccncc3)c(-c3ccc(F)cc3)nn2c1.Cl [GW461484]  0%
16. Cc1occc1-c1nc(N)c(OC[C@@H](N)Cc2c[nH]c3ccccc23)cc1-c1cc2c(C)n[nH]c2cn1 [GSK1660450]  0%
17. O=C(NCCCN1CCOC1=O)c1cnc(NCc2cc(Cl)ccc2Cl)nc1NC1CCCC1  0%
18. CC(C)N1C(=O)Cc2cc(Nc3ncc(C(F)(F)F)c(NCc4cccc(S(C)(=O)=O)c4)n3)ccc21  2%
19. Cl.Oc1cc(-c2nc(-c3ccccc3)[nH]c2-c2ccncc2)ccc1Cl [SB-386023]  10%
20. CCN(CC)CCOc1ccc(Nc2ncc3cc(-c4c(Cl)cccc4Cl)c(=O)n(C)c3n2)cc1 [SB-601273]  11%
21. CN(C)CCOc1ccc(-c2cc(-c3c[nH]nc3-c3ccccn3)ccn2)cc1 [GW835314]  13%
22. NC(=O)c1cc(-c2ccccc2)cc2c(C3CCNCC3)c[nH]c12 [GSK301362]  18%
23. Cc1n[nH]c2ccc(-c3cc(OC[C@@H](N)Cc4ccccc4)cnc3-c3ccoc3)cc12.O=C(O)C(F)(F)F.O=C(O)C(F)(F)F [GSK507358]  21%
24. O=C(NCCNc1ccnc(NCc2ccc(F)cc2)n1)c1cc2ccccc2s1 [GSK1379944]  26%
25. Cc1cc2cn[nH]c2cc1-c1cccc2c(N)c(C(N)=O)nnc12  27%
26. C=CC(=O)Nc1cc2c(Nc3ccc(F)c(Cl)c3)ncnc2cc1OCCCN1CCOCC1 [GW781483]  62%
27. COc1ccc(C[C@@H](CN)NC(=O)c2cc(Br)c(-c3ccnc4[nH]ccc34)s2)cc1.Cl.Cl [GSK1389063]  82%
